Results taken from PubChem BioAssay (NCATS).
Records with an inconclusive call do not appear. Entries that show only a call come without a potency. Calls of active or inactive are those of the source. Unless noted, calls come from the whole dose curve; as a rule, active = well fitted curve in the direction sought with a large enough effect; inconclusive = small, poorly fitted or top-dose-only effect, or another doubt; inactive = no such curve, though single readings can be large; an effect the other way counts as inactive or inconclusive.

Key:
[1] = qHTS assay for measurement of the activity of small molecule inhibitors on Zika virus induced Caspase-3 activity in human iPSC derived neural progenitor cells (hNPCs) (AID 1224857); note: nearly all actives have a fitted effect of over 65% in size
How it was run: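 Cells were plated at 350 per well and grown 16 to 20 hours. Compound pretreatment lasted one hour, after which ZIKV (2 FFU/cell) was added for 6 hours. Percent inhibition was normalized between uninfected and infected controls.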

[2] = qHTS assay for measurement of the activity of small molecule inhibitors on Zika virus induced Caspase-3 activity in human astrocytoma cells (AID 1224859)
How it was run: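 Percent inhibition of virus-induced caspase-3/7 signal is calculated against uninfected and ZIKV-infected control cells. Cells are SNB-19, infected at 2 FFU/cell for 6 h after 1 h compound exposure.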

[3] = P-glycoprotein substrates identified in KB-8-5-11 adenocarcinoma cell line, qHTS therapeutic library screen (AID 1346987); note: series mostly up to about 44 µM; nearly all actives have a fitted effect of over 65% in size
How it was run: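 KB-8-5-11, a colchicine-selected P-gp-overexpressing KB-3-1 subline, was grown without colchicine for the assay. Cells were seeded at 500 cells/well, dosed in concentration-response and incubated 72 h at 37 degree C, 5% CO2. Viability was read by CellTiter-Glo luminescence.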

[4] = NS1 protein of Zika virus - qHTS assay to identify small molecule inhibitors in human HEK 293 cells (AID 1347053); note: series mostly up to about 46 µM; nearly all actives have a fitted effect of over 55% in size
How it was run: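 Following 20 h seeding, HEK 293 cells took compound, then 1 h later ZIKV MR766 (MOI = 0.5). Incubation ran 24 h at 37 C before TR-FRET detection of NS1; a drop in signal indicates inhibition.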

[5] = qHTS of pediatric cancer cell lines to identify multiple opportunities for drug repurposing: Primary screen for TC32 cells (AID 1347089); note: nearly all actives have a fitted effect of over 60% in size
How it was run: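 Luminescent ATP read-out (CellTiter-Glo) of metabolically active TC32 cells after 48 h exposure. Concentration-response curves came from 11-point (MIPE, 0.78 nM–46 µM) or 8-point (NPC, 0.59 nM–46 µM) primary titrations; follow-up used 11 points.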

[6] = qHTS of pediatric cancer cell lines to identify multiple opportunities for drug repurposing: Primary screen for DAOY cells (AID 1347090); note: nearly all actives have a fitted effect of over 55% in size; note: potency is the fitted concentration of half-maximal effect
How it was run: (§1)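 Eight- or eleven-point concentration series, 48 h treatment at 37 degrees C in growth media; readout CellTiter-Glo luminescence. Potency and efficacy were taken from the concentration-response curves.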

[7] = qHTS of pediatric cancer cell lines to identify multiple opportunities for drug repurposing: Primary screen for SJ-GBM2 cells (AID 1347091)
How it was run: as §1

[8] = qHTS of pediatric cancer cell lines to identify multiple opportunities for drug repurposing: Primary screen for SK-N-MC cells (AID 1347093); note: potency is the fitted concentration of half-maximal effect
How it was run: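 Metabolically active cells were quantified by ATP-dependent luminescence (CellTiter-Glo, 15 min at room temperature) following 48 h treatment. Cells had been plated at 500-1,000 per well and settled for 5 h beforehand.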

[9] = qHTS of pediatric cancer cell lines to identify multiple opportunities for drug repurposing: Primary screen for BT-37 cells (AID 1347094); note: potency is the fitted concentration of half-maximal effect
How it was run: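 Cells seeded at 500-1,000 cells/well in growth media, rested 5 hours at 37 degrees C, 5% CO2, then dosed; MIPE compounds at 11-point (from 0.78 nM) and NPC at 8-point (from 0.59 nM) final concentrations. Viability by CellTiter-Glo luminescence after 48 hours.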

[10] = qHTS of pediatric cancer cell lines to identify multiple opportunities for drug repurposing: Primary screen for A673 cells (AID 1347092); note: nearly all actives have a fitted effect of over 45% in size; note: potency is the fitted concentration of half-maximal effect
How it was run: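 Cell viability of A673 measured by CellTiter-Glo ATP luminescence after 48 hours compound exposure. Dilution series spanned 0.78 nM to 46 µM (MIPE, 11-point) or 0.59 nM to 46 µM (NPC, 8-point); bortezomib 2.3 uM positive control.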

[11] = molecular target: Atrial natriuretic peptide receptor 2 (Homo sapiens) (UniProt P20594); test: Natriuretic polypeptide receptor (hNpr2) antagonism - Pilot subtype selectivity assay (AID 1347050; calls by dose curve)
Atrial natriuretic peptide receptor 2 (Homo sapiens), sequence (P20594 whole entry, looked up): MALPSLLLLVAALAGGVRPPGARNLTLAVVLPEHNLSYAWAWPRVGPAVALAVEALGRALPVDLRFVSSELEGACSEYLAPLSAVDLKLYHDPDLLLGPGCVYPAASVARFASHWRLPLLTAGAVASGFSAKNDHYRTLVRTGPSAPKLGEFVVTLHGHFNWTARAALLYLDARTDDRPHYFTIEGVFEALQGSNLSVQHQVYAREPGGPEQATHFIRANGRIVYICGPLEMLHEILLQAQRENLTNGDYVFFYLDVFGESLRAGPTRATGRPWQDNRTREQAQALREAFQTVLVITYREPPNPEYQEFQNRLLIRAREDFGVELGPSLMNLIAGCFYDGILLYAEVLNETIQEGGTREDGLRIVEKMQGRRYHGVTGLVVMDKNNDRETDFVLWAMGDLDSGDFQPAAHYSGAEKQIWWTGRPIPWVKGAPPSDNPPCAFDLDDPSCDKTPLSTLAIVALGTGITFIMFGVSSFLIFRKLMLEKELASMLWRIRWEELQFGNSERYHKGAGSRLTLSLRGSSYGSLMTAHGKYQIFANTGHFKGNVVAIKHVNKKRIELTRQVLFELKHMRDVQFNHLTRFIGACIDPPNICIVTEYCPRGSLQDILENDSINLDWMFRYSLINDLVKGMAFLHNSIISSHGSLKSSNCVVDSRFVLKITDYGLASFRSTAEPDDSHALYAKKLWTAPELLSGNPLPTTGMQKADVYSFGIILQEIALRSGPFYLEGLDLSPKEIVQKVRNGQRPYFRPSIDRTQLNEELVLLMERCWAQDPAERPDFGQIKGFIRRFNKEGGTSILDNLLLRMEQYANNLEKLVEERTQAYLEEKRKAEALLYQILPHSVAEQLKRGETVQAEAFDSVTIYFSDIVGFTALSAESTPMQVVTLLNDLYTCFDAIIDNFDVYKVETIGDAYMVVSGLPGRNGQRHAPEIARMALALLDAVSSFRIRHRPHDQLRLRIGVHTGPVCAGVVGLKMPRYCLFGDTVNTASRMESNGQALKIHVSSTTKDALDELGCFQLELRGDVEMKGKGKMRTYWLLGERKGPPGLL
How it was run: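 cGMP-sensor HEK293/hNpr2 cells; 2% GloSensor reagent 2 h RT; compounds 30 min; baseline luminescence read; 1 nM hNppC agonist 20 min RT; final luminescence read by CCD camera. Antagonism = reduced post-agonist signal.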

[12] = molecular target: T1, Tyrosine-protein phosphatase non-receptor type substrate 1 (Homo sapiens) + Leukocyte surface antigen CD47 (Homo sapiens) (UniProt P78324+Q08722); test: CD47-SIRPalpha protein protein interaction - LANCE assay qHTS validation (AID 1347057; active = well fitted curve in the direction sought with a large enough effect in the signal ratio, with a control signal flat, not every such curve was filed as active; the % refers to the signal ratio; note: series mostly up to about 38 µM)
T1 sequence (P78324 whole entry, looked up): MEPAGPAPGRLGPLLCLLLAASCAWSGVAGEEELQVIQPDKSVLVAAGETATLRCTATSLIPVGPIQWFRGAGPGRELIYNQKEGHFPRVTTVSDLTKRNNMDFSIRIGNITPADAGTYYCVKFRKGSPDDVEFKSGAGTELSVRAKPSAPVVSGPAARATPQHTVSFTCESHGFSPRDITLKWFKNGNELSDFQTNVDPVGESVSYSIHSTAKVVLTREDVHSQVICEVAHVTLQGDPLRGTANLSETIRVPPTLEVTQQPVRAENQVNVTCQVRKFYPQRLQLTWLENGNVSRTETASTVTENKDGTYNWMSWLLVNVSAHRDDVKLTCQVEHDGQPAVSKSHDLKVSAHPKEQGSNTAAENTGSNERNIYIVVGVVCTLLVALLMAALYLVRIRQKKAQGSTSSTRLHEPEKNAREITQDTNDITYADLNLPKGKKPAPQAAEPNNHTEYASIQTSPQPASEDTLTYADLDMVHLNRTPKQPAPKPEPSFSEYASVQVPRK
T1 sequence (Q08722 whole entry, looked up): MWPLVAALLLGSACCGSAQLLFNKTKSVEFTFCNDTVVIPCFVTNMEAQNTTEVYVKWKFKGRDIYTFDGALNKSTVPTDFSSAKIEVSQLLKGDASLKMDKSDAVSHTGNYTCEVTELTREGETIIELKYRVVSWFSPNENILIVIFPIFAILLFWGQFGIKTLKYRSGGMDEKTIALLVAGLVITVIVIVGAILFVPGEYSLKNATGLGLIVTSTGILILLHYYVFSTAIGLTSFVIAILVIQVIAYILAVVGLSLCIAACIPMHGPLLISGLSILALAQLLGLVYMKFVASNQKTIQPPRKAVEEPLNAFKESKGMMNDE
How it was run: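 First, His-tagged CD47 and Eu-labelled anti-His antibody met the compound for 30 min; next, site-specifically biotinylated SIRPalpha was added for 30 min; finally streptavidin-APC was added before reading the TR-FRET ratio.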

[13] = molecular target: Parathyroid hormone/parathyroid hormone-related peptide receptor (Homo sapiens) (UniProt Q03431); test: qHTS for PTHR1 Agonists: Optimization Screen against the NCGC LOPAC library (AID 1347079);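 note: GloSensor cAMP luminescence in HEK-293 GP2 cells expressing human PTHR1 with IBMX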
Parathyroid hormone/parathyroid hormone-related peptide receptor (Homo sapiens), sequence (Q03431 whole entry, looked up): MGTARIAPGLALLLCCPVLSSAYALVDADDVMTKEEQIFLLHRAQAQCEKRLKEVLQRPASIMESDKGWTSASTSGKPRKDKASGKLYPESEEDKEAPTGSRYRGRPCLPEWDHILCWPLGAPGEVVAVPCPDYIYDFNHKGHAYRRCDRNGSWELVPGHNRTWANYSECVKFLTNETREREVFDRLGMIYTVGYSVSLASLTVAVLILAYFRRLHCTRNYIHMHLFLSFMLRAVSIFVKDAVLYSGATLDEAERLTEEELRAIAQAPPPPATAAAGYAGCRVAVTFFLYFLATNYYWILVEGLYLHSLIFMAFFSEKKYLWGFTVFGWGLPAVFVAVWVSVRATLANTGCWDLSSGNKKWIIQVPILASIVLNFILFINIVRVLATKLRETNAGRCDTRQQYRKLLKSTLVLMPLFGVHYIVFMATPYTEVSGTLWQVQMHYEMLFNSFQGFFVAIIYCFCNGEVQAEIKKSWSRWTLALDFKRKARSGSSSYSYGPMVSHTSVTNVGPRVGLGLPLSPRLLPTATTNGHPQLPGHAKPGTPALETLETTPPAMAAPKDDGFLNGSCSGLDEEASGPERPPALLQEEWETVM
How it was run: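 Agonist readout: GloSensor cAMP luminescence, read after 15 min at room temperature. HEK-293-derived GP2 line carries PTHR1; compounds tested as a titration for 1 hr at 37C in presence of IBMX. M-PTH (1-15) served as control.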

[14] = molecular target: T1, Tyrosine-protein phosphatase non-receptor type substrate 1 (Homo sapiens) + Leukocyte surface antigen CD47 (Homo sapiens); test: CD47-SIRPalpha protein protein interaction - Alpha assay qHTS validation (AID 1347059);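 note: bead proximity luminescence from CD47 binding SIRPalpha after compound preincubation with SIRPalpha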
How it was run: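 Soluble extracellular domains: Avi-tag biotinylated SIRPalpha (25 nM) preincubated 30 min RT with compound, then 6His-CD47 (12.5 nM) 30 min; Ni-NTA acceptor and streptavidin donor beads (10 ug/mL) 30 min, AlphaScreen read. PBS pH 7.4, 0.05% IGEPAL.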

| Structure (SMILES) | Potency [1] | outcome [2] | Potency [3] | Potency [4] | Potency [5] | Potency [6] | Potency [7] | Potency [8] | Potency [9] | Potency [10] | Potency [11] | outcome [12] | outcome [13] | Potency [14] |
| --- | --- | --- | --- | --- | --- | --- | --- | --- | --- | --- | --- | --- | --- | --- |
| Cc1ccccc1N1CCN(CCc2nnc3n2CCCC3)CC1 | inactive | inactive | inactive | inactive | inactive | inactive | inactive | inactive | inactive |  |  |  |  |  |
| CCCC(=O)c1cc(O)c(O)cc1O | inactive | inactive | inactive | inactive | inactive | inactive |  |  |  | 12.2 µM (active) |  |  |  |  |
| O=C(c1ccccc1)c1ccccc1 | inactive | inactive | inactive | inactive | inactive | inactive |  | inactive | inactive | inactive |  |  |  |  |
| CC(C)C(C)(C)C(C)(C)C(C)(C)S | inactive | inactive | inactive | inactive | inactive | inactive | inactive |  | inactive | inactive |  |  |  |  |
| Cc1cc(C(C)(C)C)c(O)c(C(C)(C)C)c1 | inactive | inactive | inactive | inactive | inactive | inactive | inactive |  | inactive |  |  |  |  |  |
| COc1cc(C(=O)NC2CCCNC2)cc(OC)c1OC (stereo unspecified) | inactive | inactive | inactive | inactive |  | inactive | inactive | inactive | inactive | inactive |  |  |  |  |
| O=C(O)CCCC[C@@H]1SC[C@@H]2NC(=O)N[C@@H]21 | inactive | inactive | inactive | inactive |  | inactive | inactive |  | inactive | inactive |  |  |  |  |
| Oc1ccccc1 | inactive | inactive | inactive | inactive |  | inactive | inactive | inactive | inactive | inactive |  |  |  |  |
| C1=CC2C3C=CC(C3)C2C1 (stereo unspecified) | inactive | inactive | inactive | inactive | inactive | inactive | inactive |  | inactive |  |  |  |  |  |
| CCN1CCN(C(=O)N[C@@H](C(=O)N[C@@H]2C(=O)N3[C@@H]2SC(C)(C)[C@H]3C(=O)O)c2ccccc2)C(=O)C1=O | inactive | inactive | inactive | inactive | inactive | inactive |  | inactive | inactive |  |  |  |  |  |
| Cc1ccccc1C(=O)N1CC/C(=N\OS(=O)(=O)O)c2ccc(Cl)cc21 | inactive | inactive | inactive | inactive | inactive |  | inactive |  | inactive | inactive |  |  |  |  |
| CC(C)OC(=O)c1cc2c(OCC(O)CNC(C)(C)C)cccc2[nH]1 (stereo unspecified) | inactive | inactive | inactive | inactive | inactive | inactive | inactive |  | inactive |  |  |  |  |  |
| CC(=O)Nc1c(I)c(NC(C)=O)c(I)c(C(=O)O)c1I | inactive | inactive | inactive | inactive | inactive | inactive | inactive |  | inactive | inactive |  |  |  |  |
| CCOc1ccc(NS(=O)(=O)c2ccc(N)cc2)nn1 | inactive | inactive | inactive | inactive |  | inactive | inactive |  | inactive | inactive |  |  |  |  |
| CC(=O)N(CC(O)CO)c1c(I)c(C(=O)NCCO)c(I)c(C(=O)NCC(O)CO)c1I (stereo unspecified) | inactive | inactive | inactive | inactive | inactive |  | inactive | inactive | inactive | inactive |  |  |  |  |
| O=C(O)/C=C(\CC(=O)O)C(=O)O | inactive | inactive | inactive | inactive | inactive |  | inactive |  |  | inactive |  |  |  |  |
| Cc1c(C)c2c(c(C)c1OC(=O)CCC(=O)OCCO)CC[C@@](C)(CCC[C@H](C)CCC[C@H](C)CCCC(C)C)O2 | inactive | inactive | inactive | inactive |  |  | inactive |  |  |  |  |  |  |  |
| CCCCCCCCCCCC[N+](C)(C)Cc1ccccc1 | inactive | inactive | inactive |  |  | 16.8 µM (active) | inactive | 2.66 µM (active) | 15.5 µM (active) | 8.41 µM (active) |  |  |  |  |
| OCc1c[nH]c2ccccc12 | inactive | inactive | inactive |  | inactive | inactive |  | 21.7 µM (active) | inactive |  |  |  |  |  |
| O=C(c1cc(O)c(O)c(O)c1)c1ccc(O)c(O)c1O | inactive | inactive |  | inactive | inactive | inactive | inactive |  |  |  |  |  |  |  |
| O=[N+]([O-])c1ccc(-c2nc(-c3ccc(F)cc3)c(-c3ccncc3)[nH]2)cc1 | inactive | inactive |  | inactive |  |  |  |  |  |  | inactive | inactive | inactive |  |
| O=C(O)c1ccccc1S | inactive | inactive | inactive |  | inactive | inactive | inactive | inactive | inactive | inactive |  |  |  |  |
| Cc1cccc(N(C)C(=S)Oc2ccc3c(c2)C2CCC3C2)c1 (stereo unspecified) | inactive | inactive |  | inactive | inactive | 26.6 µM (active) |  |  |  |  |  |  |  |  |
| O=C1NC(=O)/C(=C/c2ccc3c(c2)OC(F)(F)O3)S1 | inactive | inactive |  | inactive |  |  |  |  |  |  | inactive | inactive | inactive | inactive |
| COc1cccc2c1[C@@H]1CN(CCCCn3c(=O)[nH]c4c(sc5ncc(-c6ccccc6)nc54)c3=O)C[C@@H]1CO2 | inactive | inactive |  | inactive |  |  |  |  |  |  | inactive | inactive | inactive | inactive |
| O=C(O)c1ccccc1Nc1cc(Cl)ccc1C(=O)O | inactive | inactive | inactive |  | inactive |  | inactive | 8.2 µM (active) | inactive | inactive |  |  |  |  |
